These results are taken from PubChem BioAssay.

Test [1] is described as follows: binders of probe aFSTL3 on microarray, primary screen, stem cell growth factor project, biochemical, small-molecule microarray, fluorescence 635/667 (AID 1064).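 Note: measures binding of the biotinylated anti-FSTL3 antibody to printed compounds.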 The conditions noted are these: higher = more signal.
Test [2] in a line: binders from COS7 lysate, DM2A8 probe, primary screen, torsin A project, cell lysate, small-molecule microarray, fluorescence 635/667 (AID 1065). The conditions noted are these: higher = more signal, COS7 lysate expressing mutant human TOR1A.
A short description of test [3]: binders of probe aFGF2 on microarray, primary screen, stem cell growth factor project, biochemical, small-molecule microarray, fluorescence 635/667 (AID 1067).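 Note: measures binding of biotinylated aFGF2 protein to printed compounds on slides; z-score merges feature fluorescence and signal-to-noise across triplicate slides.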 The conditions noted are these: higher = more signal.
Test [4] can be described thus: binders of probe aFGF10 on microarray, primary screen, stem cell growth factor project, biochemical, small-molecule microarray, fluorescence 635/667 (AID 1071).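 Note: score merges 667 nm spot intensity and signal to noise from triplicate slides.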 Conditions: higher = more signal.
For test [5], the target named is Neurogenic locus notch homolog protein 2 (Homo sapiens) (UniProt Q04721). Kind of test: Notch2 binders on small-molecule microarrays, primary screen, biochemical, small-molecule microarray, 635 nm fluorescence, stem cell growth factors (AID 1073). The conditions noted are these: Notch2 binding, higher = more signal.
For test [6], the target named is Pro-neuregulin-1, membrane-bound isoform (Homo sapiens) (UniProt Q02297). Description: NRG1 binders on small-molecule microarrays, primary screen, psychiatric disease protein project, biochemical, small-molecule microarray, fluorescence 635/667 (AID 1075).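 Note: score combines 667 nm spot fluorescence with signal to noise.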 The conditions noted are these: NRG1 binding, 635 nm fluorescence, higher = more signal.
The subject of test [7] is Neuregulin-1 EGF-like domain. Description: binders of neuregulin-1 EGF-like domain, primary screen, biochemical, small-molecule microarray, 635 nm fluorescence (AID 1081).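 Note: binding of the protein to compounds printed on small-molecule microarray slides.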 The conditions noted are these: small-molecule microarray binding, higher = more signal.
The nature of test [8]: FRG1 promoter luciferase signal modulators, primary screen, FRG1 inhibition for FSHD, cell-based, C2C12 myotubes, firefly/Renilla luciferase, luminescence (AID 1084). Conditions: higher = more signal, called active from +8 up or from −8 down.
The nature of test [9]: binders of probe aFST on microarray, primary screen, stem cell growth factor project, biochemical, small-molecule microarray, fluorescence 635/667 (AID 1086).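 Note: score merges 667 nm fluorescence with signal-to-noise of each printed compound spot.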 Conditions: higher = more signal.
Test [10] can be described thus: binders of probe aHhip on microarray, primary screen, stem cell growth factor project, biochemical, small-molecule microarray, fluorescence 635/667 (AID 1087).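 Note: score merges spot fluorescence at 667nm with spot signal to noise ratio.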 Conditions: higher = more signal.
The test system of test [11] is PRMT1 (protein arginine N-methyltransferase 1). Description: PRMT1 binders on small-molecule microarrays, primary screen, biochemical, small-molecule microarray, 635 nm fluorescence (AID 1088).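 Note: binding of Prmt1 protein to compounds spotted on small-molecule microarray slides.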 Conditions: small-molecule microarray binding, higher = more signal.
Test [12] in a line: yeast growth modulation, basal conditions, primary screen, YJM789 clinical isolate, OD600, 24 h (AID 1089).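 Note: growth of clinical yeast isolate S. cerevisiae YJM 789 seeded 1000 cells per well; test concentration not given here.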 Conditions: S. cerevisiae YJM789 growth, higher = more signal, called active from +8 up or from −8 down.
Test [13] can be described thus: fission yeast growth modulation, primary screen, strain 972, OD600, 24 h, no modulator (AID 1090).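 Note: basal condition with compound alone and no growth modifier present; test concentration not given here.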 Conditions: S. pombe 972 growth, higher = more signal, called active from +8 up or from −8 down.
Test [14] is described as follows: S. cerevisiae growth modulation with rapamycin, primary screen, strain BY4716, OD600, 96 h (AID 1091). Note: test concentration not given here. Conditions: higher = more signal, called active from +8 up or from −8 down.
The target of test [15] is Torsin-1A-interacting protein 2 (Homo sapiens) (UniProt Q8NFQ8). Description: LULL1 binders on small-molecule microarray, primary screen, cell lysate, human LULL1 lysate, 635/667 nm fluorescence (AID 1092).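 Note: probe is lysate of COS7 cells overexpressing human LULL1; score merges per-feature 667 nm fluorescence with signal-to-noise.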 The conditions noted are these: hLULL1 lysate binding, 635 nm fluorescence, higher = more signal.
Test [16] can be described thus: E. coli growth modulation, two-sided OD650, primary screen, E. coli filamentation project, strain DRC41, 24 h (AID 1093).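 Note: MC1000 strain lacking acrAB efflux and sulA so SOS filamentation is blocked; test concentration not given here.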 The conditions noted are these: OD650, 24 h, higher = more signal, called active from +8 up or from −8 down.
Test [17] in a line: small-molecule microarray binders of probe aLefty2, primary screen, biochemical, biotinylated probe, 635/667 nm fluorescence (AID 1094).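 Note: score merges spot fluorescence near 667 nm with spot signal-to-noise ratio.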 Conditions: higher = more signal.
The subject of test [18] is Noggin (protein binding on small-molecule microarray). Description: Noggin binders on small-molecule microarray, primary screen, biochemical, 635/667 nm fluorescence (AID 1095).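 Note: score merges 667 nm feature fluorescence with signal to noise over triplicate slides.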 Conditions: 635 nm fluorescence, higher = more signal.
Test [19] addresses Neurogenic locus notch homolog protein 3 (Homo sapiens) (UniProt Q9UM47). Description: NOTCH3 binders on small-molecule microarray, primary screen, biochemical, 635/667 nm fluorescence (AID 1096). Conditions: NOTCH3 binding, 635 nm fluorescence, higher = more signal.
The nature of test [20]: small-molecule microarray binders of probe aEGFR, primary screen, biochemical, biotinylated probe, 635/667 nm fluorescence (AID 1097).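 Note: probe is a biotinylated anti-EGFR antibody binding compounds printed on slides; score combines fluorescence near 667 nm and signal to noise of each spot.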 Conditions: higher = more signal.

Activity calls are given as the source filed them.

Chain of Neurogenic locus notch homolog protein 2 (Homo sapiens) (Q04721 whole entry, looked up, canonical isoform): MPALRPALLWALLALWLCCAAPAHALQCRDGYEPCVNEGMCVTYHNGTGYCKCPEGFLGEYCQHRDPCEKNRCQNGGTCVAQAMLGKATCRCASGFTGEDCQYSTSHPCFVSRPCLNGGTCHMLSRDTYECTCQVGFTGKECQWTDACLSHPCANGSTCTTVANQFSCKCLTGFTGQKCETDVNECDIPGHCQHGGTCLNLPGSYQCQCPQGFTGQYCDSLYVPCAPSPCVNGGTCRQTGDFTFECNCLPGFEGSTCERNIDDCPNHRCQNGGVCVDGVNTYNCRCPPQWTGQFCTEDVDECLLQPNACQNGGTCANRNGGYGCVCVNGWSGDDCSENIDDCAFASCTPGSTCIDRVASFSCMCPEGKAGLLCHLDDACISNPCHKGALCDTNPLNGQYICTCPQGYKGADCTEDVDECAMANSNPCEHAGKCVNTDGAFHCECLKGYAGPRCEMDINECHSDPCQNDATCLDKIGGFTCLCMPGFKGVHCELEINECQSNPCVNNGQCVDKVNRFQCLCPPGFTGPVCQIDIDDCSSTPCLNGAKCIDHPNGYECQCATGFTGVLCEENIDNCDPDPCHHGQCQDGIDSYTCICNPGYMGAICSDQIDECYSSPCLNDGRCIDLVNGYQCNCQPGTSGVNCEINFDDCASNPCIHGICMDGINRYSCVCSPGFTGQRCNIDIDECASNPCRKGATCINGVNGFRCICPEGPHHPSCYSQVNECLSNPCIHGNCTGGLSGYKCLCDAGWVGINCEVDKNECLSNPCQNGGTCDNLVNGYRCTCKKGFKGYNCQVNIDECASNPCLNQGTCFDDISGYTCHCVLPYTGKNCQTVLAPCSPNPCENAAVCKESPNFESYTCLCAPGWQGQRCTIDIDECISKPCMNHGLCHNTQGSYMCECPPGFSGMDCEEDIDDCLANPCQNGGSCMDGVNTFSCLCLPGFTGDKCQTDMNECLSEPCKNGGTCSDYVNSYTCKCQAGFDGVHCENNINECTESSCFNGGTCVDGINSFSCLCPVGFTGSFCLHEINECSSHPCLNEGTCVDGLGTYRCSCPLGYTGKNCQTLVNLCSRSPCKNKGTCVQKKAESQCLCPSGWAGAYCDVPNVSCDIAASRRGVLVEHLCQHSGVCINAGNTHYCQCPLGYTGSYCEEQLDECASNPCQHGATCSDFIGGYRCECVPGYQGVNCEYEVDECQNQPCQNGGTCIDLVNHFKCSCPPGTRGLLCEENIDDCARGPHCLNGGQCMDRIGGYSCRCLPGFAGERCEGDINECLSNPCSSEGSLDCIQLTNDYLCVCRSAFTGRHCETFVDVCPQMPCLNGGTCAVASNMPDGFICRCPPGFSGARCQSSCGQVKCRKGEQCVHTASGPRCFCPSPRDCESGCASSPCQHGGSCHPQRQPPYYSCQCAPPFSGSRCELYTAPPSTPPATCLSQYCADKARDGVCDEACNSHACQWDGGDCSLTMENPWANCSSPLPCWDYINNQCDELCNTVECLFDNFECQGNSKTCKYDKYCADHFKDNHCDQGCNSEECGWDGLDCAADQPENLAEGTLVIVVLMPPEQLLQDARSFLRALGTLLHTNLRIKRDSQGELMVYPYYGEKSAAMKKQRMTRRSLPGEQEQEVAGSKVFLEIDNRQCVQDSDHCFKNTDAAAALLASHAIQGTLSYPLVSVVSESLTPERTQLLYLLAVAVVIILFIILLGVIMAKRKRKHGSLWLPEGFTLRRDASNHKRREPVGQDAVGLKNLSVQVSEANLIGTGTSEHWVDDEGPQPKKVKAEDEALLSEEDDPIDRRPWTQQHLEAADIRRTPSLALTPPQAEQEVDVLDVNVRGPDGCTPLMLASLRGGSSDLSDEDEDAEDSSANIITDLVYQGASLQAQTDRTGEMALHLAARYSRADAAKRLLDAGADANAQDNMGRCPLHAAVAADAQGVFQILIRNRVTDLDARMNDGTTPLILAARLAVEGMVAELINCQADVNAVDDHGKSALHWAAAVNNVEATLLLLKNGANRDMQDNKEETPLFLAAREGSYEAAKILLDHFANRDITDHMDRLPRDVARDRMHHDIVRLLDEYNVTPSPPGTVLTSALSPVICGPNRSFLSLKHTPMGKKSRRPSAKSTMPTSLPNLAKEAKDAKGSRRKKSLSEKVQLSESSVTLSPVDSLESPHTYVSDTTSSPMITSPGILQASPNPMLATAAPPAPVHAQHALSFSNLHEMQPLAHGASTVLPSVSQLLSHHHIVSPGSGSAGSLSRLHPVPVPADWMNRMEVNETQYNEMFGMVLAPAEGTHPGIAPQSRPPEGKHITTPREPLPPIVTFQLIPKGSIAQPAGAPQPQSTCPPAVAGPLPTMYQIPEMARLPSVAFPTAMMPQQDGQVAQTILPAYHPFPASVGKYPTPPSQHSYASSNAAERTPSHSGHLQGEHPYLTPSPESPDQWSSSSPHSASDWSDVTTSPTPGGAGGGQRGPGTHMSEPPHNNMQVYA
Chain of Neurogenic locus notch homolog protein 3 (Homo sapiens) (Q9UM47 whole entry, looked up): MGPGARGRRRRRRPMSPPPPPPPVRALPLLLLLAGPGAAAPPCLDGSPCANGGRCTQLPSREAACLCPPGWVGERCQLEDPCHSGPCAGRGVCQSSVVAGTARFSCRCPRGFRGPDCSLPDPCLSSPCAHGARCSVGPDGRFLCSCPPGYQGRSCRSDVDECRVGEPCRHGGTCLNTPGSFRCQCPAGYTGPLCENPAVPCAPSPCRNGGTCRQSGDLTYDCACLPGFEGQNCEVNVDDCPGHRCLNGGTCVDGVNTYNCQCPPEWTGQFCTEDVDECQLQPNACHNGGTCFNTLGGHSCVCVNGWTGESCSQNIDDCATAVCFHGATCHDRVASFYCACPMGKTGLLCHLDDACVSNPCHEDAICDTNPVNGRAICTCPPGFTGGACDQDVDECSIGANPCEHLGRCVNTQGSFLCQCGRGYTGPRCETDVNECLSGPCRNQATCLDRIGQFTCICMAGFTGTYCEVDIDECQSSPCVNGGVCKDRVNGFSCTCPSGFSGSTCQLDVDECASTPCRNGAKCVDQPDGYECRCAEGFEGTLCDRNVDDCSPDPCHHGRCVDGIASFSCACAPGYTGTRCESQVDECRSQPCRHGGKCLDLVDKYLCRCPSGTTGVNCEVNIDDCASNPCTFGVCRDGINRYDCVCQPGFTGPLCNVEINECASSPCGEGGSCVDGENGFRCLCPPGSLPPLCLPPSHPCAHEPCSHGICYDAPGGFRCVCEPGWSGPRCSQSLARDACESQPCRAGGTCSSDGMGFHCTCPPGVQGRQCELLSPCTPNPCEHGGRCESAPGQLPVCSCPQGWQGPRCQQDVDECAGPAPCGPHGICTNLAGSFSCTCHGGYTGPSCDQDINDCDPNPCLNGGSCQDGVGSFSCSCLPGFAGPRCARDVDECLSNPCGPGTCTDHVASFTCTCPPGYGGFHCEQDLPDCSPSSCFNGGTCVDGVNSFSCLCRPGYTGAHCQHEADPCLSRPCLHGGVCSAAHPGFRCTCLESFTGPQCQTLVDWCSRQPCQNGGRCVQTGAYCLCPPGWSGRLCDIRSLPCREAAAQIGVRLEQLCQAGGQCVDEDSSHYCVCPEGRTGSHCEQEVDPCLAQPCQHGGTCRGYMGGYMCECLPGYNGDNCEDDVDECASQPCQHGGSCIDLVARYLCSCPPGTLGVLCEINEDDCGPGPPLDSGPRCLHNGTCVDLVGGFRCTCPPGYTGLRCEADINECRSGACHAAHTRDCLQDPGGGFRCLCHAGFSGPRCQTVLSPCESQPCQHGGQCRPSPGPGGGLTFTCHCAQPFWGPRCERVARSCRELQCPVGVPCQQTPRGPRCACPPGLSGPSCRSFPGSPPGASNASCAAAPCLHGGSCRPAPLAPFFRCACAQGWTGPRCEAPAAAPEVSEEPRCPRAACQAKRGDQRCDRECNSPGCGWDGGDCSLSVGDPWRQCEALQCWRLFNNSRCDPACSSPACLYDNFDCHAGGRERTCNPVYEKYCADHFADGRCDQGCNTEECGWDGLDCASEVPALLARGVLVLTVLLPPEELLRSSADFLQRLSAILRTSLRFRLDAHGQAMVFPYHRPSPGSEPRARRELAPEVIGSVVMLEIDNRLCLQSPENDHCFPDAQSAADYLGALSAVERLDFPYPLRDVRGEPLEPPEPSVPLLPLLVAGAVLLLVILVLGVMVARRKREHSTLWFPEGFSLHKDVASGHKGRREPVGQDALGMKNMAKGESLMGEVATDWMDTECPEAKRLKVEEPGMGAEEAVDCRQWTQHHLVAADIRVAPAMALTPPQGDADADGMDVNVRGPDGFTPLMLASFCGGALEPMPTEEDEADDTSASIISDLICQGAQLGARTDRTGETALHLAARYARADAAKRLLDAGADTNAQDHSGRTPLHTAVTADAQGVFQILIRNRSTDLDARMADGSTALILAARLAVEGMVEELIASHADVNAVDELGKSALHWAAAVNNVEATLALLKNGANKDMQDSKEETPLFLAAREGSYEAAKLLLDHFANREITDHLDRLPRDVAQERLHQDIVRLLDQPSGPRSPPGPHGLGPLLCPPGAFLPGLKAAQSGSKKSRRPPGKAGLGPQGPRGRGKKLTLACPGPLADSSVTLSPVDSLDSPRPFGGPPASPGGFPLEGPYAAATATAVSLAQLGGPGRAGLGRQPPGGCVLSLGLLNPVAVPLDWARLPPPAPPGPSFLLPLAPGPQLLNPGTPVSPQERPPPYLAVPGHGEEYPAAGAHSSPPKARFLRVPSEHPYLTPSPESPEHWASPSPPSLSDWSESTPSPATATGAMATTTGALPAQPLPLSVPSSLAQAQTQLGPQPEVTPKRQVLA

Regarding `NC(=O)NCC#Cc1ccc2c(c1)[C@]1(C(=O)N2)[C@H](c2ccc(OCCO)cc2)N2[C@H](c3ccccc3)[C@H](c3ccccc3)OC(=O)[C@H]2[C@@H]1C(=O)N1CCCCCCC1`, the composite z-score in test [1] stood at 3.57; in test [2] it was 0.48; in [3], 0.943; in [4], 1.2; in [5], 1.53; in test [6] it was 1.74. The composite z-score in test [7] was determined as 0.955; in test [9], 3.04; in test [10] it was 3.79; in test [11] it was 1.09; in [15] it was 3.3; in test [17] it was 1.73. The values for the composite z-score in test [18], in test [19] and in [20] were 1.88, 1.04 and 1.06, respectively. In addition, the z-score in [8] was -0.154 (inactive); in test [12] it was 1.57 (inactive); in test [13], 1.43 (inactive); in [14], 3.66 (inactive); in test [16], -0.53 (inactive).

With `CC(C)(C)OC(=O)CC[C@]1(C(=O)O)COC(c2ccc(OCCCO)cc2)=N1`, the composite z-score in [1] was 0.303; in [2], 2.38; in [3] it was -0.0279; in test [4], -0.011; in [5], 0.541; in [6] it was 1.98. The composite z-score is 1.45 in test [7]; 0.556 in [9]; -0.0296 in test [10]; -1.22 in test [11]; 1.29 in [15]; 0.12 in [17]. The composite z-score is -1.09 in test [18], -0.463 in [19] and -0.0575 in test [20]. For the same molecule, the z-score in test [8] was 0.394 (inactive); in [12], 0.923 (inactive); in test [13] it was 0.179 (inactive); in [14], 0.197 (inactive); in test [16], -0.079 (inactive).

Take `C=CCOC(=O)[C@@H]1[C@H]2C(=O)O[C@H](c3ccccc3)[C@H](c3ccccc3)N2[C@H](c2ccc(OCCOC(=O)[C@@H]3C[C@@H]4C(=O)N[C@@H](CCCCNC(C)=O)C(=O)N4[C@@H]3c3ccc(O)cc3)cc2)[C@@]12C(=O)Nc1ccc(I)cc12`: the composite z-score in test [1] was -0.101; in test [2], 0.0133; in [3], -0.0502; in test [4] it was 0.722; in test [5], 0.971; in [6], 0.767. Further, the composite z-score in [7] was 1.16; in [9], 0.4; in test [10], -0.0346; in test [11], 1.54; in test [15], 2.15; in test [17] it was -0.0248. The composite z-score in [18] was found to be 1.42; in test [19], 1.13; in test [20], 0.15. The z-score in test [8] is 0.0976 (inactive); in test [12], 0.0797 (inactive); in test [13], 0.994 (inactive); in test [14], 2.96 (inactive); in [16] it was -0.101 (inactive).

Consider `[N-]=[N+]=NCc1ccccc1C[C@]1(C(=O)NCCN2CCOCC2)COC(c2ccc(OCCCO)cc2)=N1`, for which the composite z-score was 0.186 in test [1]; 1.25 in [2]; -0.0647 in test [3]; 0.121 in test [4]; 0.973 in test [5]; 1.02 in test [6]. Further, the composite z-score in [7] is 1.2; in test [9] it was 0.817; in [10], -0.0645; in [11], 1.55; in test [15] it was 3.08; in test [17] it was 0.0004. For the same molecule, the composite z-score was 0.516 in [18], 0.486 in [19] and -0.0351 in test [20]. Moreover, the z-score was -2.23 (inactive) in [8]; -1.52 (inactive) in test [12]; -2.24 (inactive) in [13]; -1.66 (inactive) in test [14]; 1.46 (inactive) in [16].

Consider `O=C1C2C=CC(C(O)c3ccc(Br)cc3)N(Nc3ccccc3)C2C(=O)N1c1ccccc1` (stereo not given), for which the composite z-score in [1] was determined as 0.385; in test [2], 0.227; in [3], 0.191; in test [4] it was 0.82; in [5], 1.41; in [6] it was 1.86. Further, the composite z-score is 1.09 in test [7]; -0.194 in test [9]; -0.0645 in test [10]; 0.826 in test [11]; 2.12 in test [15]; 0.228 in test [17]. The composite z-score in [18] is -0.325; in test [19] it was 1.12; in test [20], -0.0123. The z-score in [8] was -2.33 (inactive); in test [12], 0.379 (inactive); in [13], 0.443 (inactive); in [14], 0.84 (inactive); in test [16], -1.59 (inactive).
